Measurements as given in PubChem BioAssay AID1619 (SRMLSC, 2009).
Out of some 220,000 compounds screened, about 830 (0.38%) were called active.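 Rule for the calls: active = compound inhibiting the enzyme by more than half at any dose during confirmatory dose-response retesting; inconclusive = strong single-dose inhibitors picked by rank but not retested; inactive = the rest.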 Not all results are given here. Results with a measured potency or affinity are listed apart.

What follows are compounds tested against Leucine aminopeptidase (Plasmodium falciparum (isolate 3D7)) (UniProt Q8IL11) (assay: P. falciparum M17LAP inhibitors, primary screen, biochemical, fluorogenic H-Leu-NHMec substrate, 1536-well (AID 1619;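 note: plate controls were full reaction with DMSO carrier for no effect and no enzyme background for full effect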)). Conditions: recombinant M17LAP, H-Leu-NHMec fluorogenic kinetic assay; at 30 µM; hits give high values.
Chain of Leucine aminopeptidase (Plasmodium falciparum (isolate 3D7)) (Q8IL11 whole entry, looked up): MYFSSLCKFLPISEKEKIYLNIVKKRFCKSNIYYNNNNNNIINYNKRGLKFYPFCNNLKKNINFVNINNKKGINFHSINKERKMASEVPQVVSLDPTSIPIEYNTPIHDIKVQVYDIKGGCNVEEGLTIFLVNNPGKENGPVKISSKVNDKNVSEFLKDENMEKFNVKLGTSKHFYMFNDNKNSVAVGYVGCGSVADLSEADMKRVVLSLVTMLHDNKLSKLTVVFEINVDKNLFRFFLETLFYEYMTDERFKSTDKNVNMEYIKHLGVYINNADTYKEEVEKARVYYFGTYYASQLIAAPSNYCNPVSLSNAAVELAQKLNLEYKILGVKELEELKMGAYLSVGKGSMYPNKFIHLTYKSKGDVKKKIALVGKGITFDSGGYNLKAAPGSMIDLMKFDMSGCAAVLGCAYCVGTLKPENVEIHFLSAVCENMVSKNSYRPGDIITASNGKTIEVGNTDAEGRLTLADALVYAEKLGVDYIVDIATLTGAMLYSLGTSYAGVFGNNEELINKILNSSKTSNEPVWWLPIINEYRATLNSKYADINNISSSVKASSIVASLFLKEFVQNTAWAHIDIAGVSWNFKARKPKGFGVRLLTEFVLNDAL

inhibition, inactive:
CN1CCC(Oc2ccccc2Sc2ccccc2)CC1 2.7%
Cc1ccc(S(=O)(=O)Nc2ccccc2C(=O)Nc2ccc(S(=O)(=O)Nc3nccc(C)n3)cc2)cc1 -17.2%
Cc1nnc(SCC(=O)Nc2ccccc2)[nH]c1=O 41.7%
Cc1nnc(SCC(=O)Nc2ccc3c(c2)OCO3)[nH]c1=O 6.76%
CC(=O)Nc1ccc(NC(=O)CSc2nnc(C)c(=O)[nH]2)cc1 5.47%
Cc1cccc(C)c1NC(=O)CSc1nnc(C)c(=O)[nH]1 15.2%
O=c1c2ccccc2nnn1Cc1ccc2ccccc2c1 -5.34%
COc1ccc(-n2c(SC(CN3CCCCC3)CN3CCCC3=O)nc3ccccc3c2=O)cc1 (stereo not given) 0.58%
CCOC(=O)C1=C(O)/C(=C/c2ccc(OCC(=O)O)c(OCC)c2)SC1=Nc1ccccc1 43.5%
CCOC(=O)C1=C(O)/C(=C/c2ccc(OCC(=O)O)c(OC)c2)SC1=Nc1ccc(OC)cc1 41.7%
CCOC(=O)C1=C(O)/C(=C/c2ccc(OCC(=O)O)c(OC)c2)SC1=Nc1ccc(OCC)cc1 38.5%
CCOc1cc(C=C2C(=O)c3ccccc3C2=O)ccc1OCC(=O)Nc1ccc(C)cc1 6.24%
Cc1ccc(C(=O)Nc2nc3ccc(S(C)(=O)=O)cc3s2)o1 48.6%
CCOc1cc(S(=O)(=O)NC2CCCCCC2)ccc1F 4.34%
Cc1ccc(Nc2nnc(SCC(=O)c3ccc(Br)s3)s2)c(C)c1 27.2%
O=C1CCCCC1Sc1nnc(Nc2ccccc2)s1 (stereo not given) 16.7%
Cc1cccc(Nc2nnc(SCC(=O)N(C)C3CCS(=O)(=O)C3)s2)c1C (stereo not given) 35%
CCc1ccc(Nc2nnc(SCC(=O)N(C)C3CCS(=O)(=O)C3)s2)cc1 (stereo not given) 6.41%
Cc1nc(CSc2nnc(Nc3cccc(C)c3C)s2)cs1 22.7%
Cc1cccc(Nc2nnc(SCC3CCCCO3)s2)c1C (stereo not given) 13.4%
Cc1ccc(Nc2nnc(SCC(=O)NC3CCS(=O)(=O)C3)s2)c(C)c1 (stereo not given) 9.77%
Cc1cccc(Nc2nc3ccccc3s2)c1C 0.94%
CCSc1ccc2cc(OC)ccc2[n+]1CC 2.2%
Cc1ccc(NC(=O)CNCc2ccccc2)cc1Br 1.6%
CCC(C)(C)n1nnnc1CN1CCN(C(c2ccccc2)c2ccccc2)CC1 7.37%
O=C1CSC2(CCCCC2)N1CCO 15.1%
O=S1(=O)CCC(NC(=S)NC2CCS(=O)(=O)C2)C1 (stereo not given) 1.24%
CCOCCCNC(=S)N1C2CCC1CC(NC(=O)NC13CC4CC(CC(C4)C1)C3)C2 (stereo not given) 2.02%
C=CC(=O)N=c1sc2ccccc2n1-c1ccccc1 -2.28%
c1ccc(-c2ccccc2OCCCN2CCCCCC2)cc1 -1.36%
Cc1cccc(NS(=O)(=O)c2cnc[nH]2)c1 -0.29%
CCCCN=C(C)C1=C(O)CSC1=O 12.4%
Cc1ccc(Nc2nnc(SCC3CCCCO3)s2)cc1 (stereo not given) 13.8%
CC(C)c1ccc(Nc2nnc(SC3CCOC3=O)s2)cc1 (stereo not given) 32.8%
Cc1cc(C)n(-c2ccc(C(=O)Nc3nnc(C4CC4)s3)cc2)n1 4.37%
COc1ccc(OC)c(NC(=O)c2ccc(CSc3nnc(C)s3)cc2)c1 -1.27%
N/C(=N\OC(=O)COc1ccc(Br)cc1Cl)c1ccccn1 -6.93%
O=C1C(C2=NC(c3ccccn3)C3C(=O)N(c4ccc(Cl)cc4Cl)C(=O)C23)=C(O)c2ccccc21 (stereo not given) 3.81%
O=C(C1=NN(c2ccccc2)C2C(=O)N(c3ccc(Cl)cc3)C(=O)C12)c1ccccc1 (stereo not given) 4.99%
O=C1C(C2=NC(c3ccccn3)C3C(=O)N(c4ccc(OC(F)(F)F)cc4)C(=O)C23)=C(O)c2ccccc21 (stereo not given) -6.84%
O=C1C(C2=NC(c3ccccn3)C3C(=O)N(c4ccccc4)C(=O)C23)=C(O)c2ccccc21 (stereo not given) -11%
O=C(NNC(=O)c1cccc2ccccc12)c1ccc(-c2ccccc2)cc1 -1.51%
CCCCOC(=O)c1ccc(NC(=O)C(=O)NCCN(C)C)cc1 4.81%
Cn1cnc([N+](=O)[O-])c1Oc1cccc(O)c1 -5.34%
Cc1cc(NS(=O)(=O)c2ccc(NC(=O)Nc3cccc(Cl)c3)cc2)no1 41%
Cc1cc(C)nc(SCC(=O)Nc2ccc(S(=O)(=O)Nc3ncccn3)cc2)n1 0.08%
O=C(CSc1nc2ccccc2s1)Nn1cnnc1 6.17%
Cc1noc(NS(=O)(=O)c2ccc(NC(=O)CSc3nc4ccccc4[nH]3)cc2)c1C -54.8%
Cc1cc(NS(=O)(=O)c2ccc(NC(=O)Nc3ccccc3)cc2)no1 53.6%
Cc1cc(C)nc(NC(=O)CSc2nc3ccccc3s2)n1 -0.55%
O=C(CSc1ccccc1)Nc1ccc(S(=O)(=O)Nc2ncccn2)cc1 4.72%
Cc1noc(NS(=O)(=O)c2ccc(NC(=O)CSc3ncccn3)cc2)c1C -8.95%
Cc1nn(-c2ccccc2)c(Cl)c1/C=C(\C#N)C(=O)NC(C)C 0.39%
COCc1cc(C)nc(N/N=C/c2ccc(Cl)c(Cl)c2)c1C#N -7.61%
O=[N+]([O-])c1ccc(Nc2c3ccccc3nc3ccccc23)cc1 -29.4%
Cc1ccc(NC(=O)CN2C(=O)N/C(=C\c3cccnc3)C2=O)cc1 2.33%
Cc1ccc(Cn2c(SCc3cccnc3)nc3c2c(=O)n(C)c(=O)n3C)cc1 5.09%
CC(=O)Nc1ccc(NC(=O)CN(c2cccc(C)c2)S(C)(=O)=O)cc1 1.19%
CCc1cccc(NC(=O)CCc2nc(-c3cccs3)no2)c1 17.6%
CCNC(=S)Nc1ccc(Cl)c([N+](=O)[O-])c1 -6.59%
